Experimental data taken from PubChem BioAssay (NCI).
Compounds without any hit were thinned out: in the full panel of roughly 83,000, 20% have a hit.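 Assay: single dose, 48 h. Readout: percent growth (0 = no net growth; negative = cell death). Active: <10.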 A number with no mark means an inactive call. The source made the active and inactive calls.

Columns and labels:
Assay in all cases: NCI-60 one-dose screen, 48 h (100 = growth as untreated, 0 = no growth, -100 = all killed)
Settings in all cases: 10 µM unless noted
HCT-15 colon = system: HCT-15 colon
HT29 colon = system: HT29 colon
SNB-75 CNS = system: SNB-75 CNS
SNB-19 CNS = system: SNB-19 CNS
U251 CNS = system: U251 CNS
PC-3 prostate = system: PC-3 prostate
SK-MEL-5 melanoma = system: SK-MEL-5 melanoma
UACC-62 melanoma = system: UACC-62 melanoma
LOX IMVI melanoma = system: LOX IMVI melanoma
SK-MEL-28 melanoma = system: SK-MEL-28 melanoma
SK-MEL-2 melanoma = system: SK-MEL-2 melanoma
EKVX NSCLC = system: EKVX NSCLC
SN12C renal = system: SN12C renal
UO-31 renal = system: UO-31 renal
TK-10 renal = system: TK-10 renal
ACHN renal = system: ACHN renal
CAKI-1 renal = system: CAKI-1 renal
A498 renal = system: A498 renal
CCRF-CEM leukemia = system: CCRF-CEM leukemia
MOLT-4 leukemia = system: MOLT-4 leukemia

| Structure (SMILES) | growth (HCT-15 colon) | growth (HT29 colon) | growth (SNB-75 CNS) | growth (SNB-19 CNS) | growth (U251 CNS) | growth (PC-3 prostate) | growth (SK-MEL-5 melanoma) | growth (UACC-62 melanoma) | growth (LOX IMVI melanoma) | growth (SK-MEL-28 melanoma) | growth (SK-MEL-2 melanoma) | growth (EKVX NSCLC) | growth (SN12C renal) | growth (UO-31 renal) | growth (TK-10 renal) | growth (ACHN renal) | growth (CAKI-1 renal) | growth (A498 renal) | growth (CCRF-CEM leukemia) | growth (MOLT-4 leukemia) |
| --- | --- | --- | --- | --- | --- | --- | --- | --- | --- | --- | --- | --- | --- | --- | --- | --- | --- | --- | --- | --- |
| COCCNc1ccc2ncc(C#Cc3cncc(C(=O)Nc4ccc(CN5CCN(C)CC5)c(C(F)(F)F)c4)c3)n2n1 | -22.7% (active) | -22.6% (active) | -71.5% (active) | -12% (active) | -38.2% (active) | -25.3% (active) | -93.7% (active) | -62.4% (active) | -87.8% (active) | -22.9% (active) | -90.5% (active) | -23.2% (active) | -6.14% (active) | -40% (active) | -43.3% (active) | 1.57% (active) | -40.3% (active) | -98% (active) | 11.2% | 5.84% (active) |
| Nc1cc(F)ccc1NC(=O)c1ccc(NC(=O)C/C=C/c2cccnc2)cc1 | 29.5% | 24.5% | 51.3% | 46.7% | 34.1% | 36.6% | 49.7% | 42.1% | 39.7% | 49.4% | 41.3% | 73% | 29.5% | 52.6% | 52.9% | 55.9% | 66.4% | 43.2% | 24.6% | 40.7% |
| CCCCCc1ccc(S(=O)(=O)Nc2cccc(-c3csc(NC(=O)CN4CCN(CCO)CC4)n3)c2)cc1 | 51.3% | 35.6% | 88% | 82.6% | 55.4% | 64.1% | 51.7% | 90% | -45.9% (active) | 79.4% | 99.7% | 81.4% | 86.6% | 79.9% | 113% | 101% | 76.2% | 81% | 53.8% | 58.8% |
| O=C(CNc1nc(-c2cccc([N+](=O)[O-])c2)cs1)Nc1cccc([N+](=O)[O-])c1 | 3.96% (active) | -34.9% (active) | 52.9% | -12.3% (active) | -14.8% (active) | -37.8% (active) | -84.5% (active) | -62.6% (active) | -74.3% (active) | -24.3% (active) | 9.35% (active) | 52.9% | -4.54% (active) | -79.3% (active) | -13.6% (active) | -20.1% (active) | -10.3% (active) | -77.4% (active) | -0.65% (active) | 6.77% (active) |
| Cc1ccc(-n2cc(/C=N/NC(=O)c3ccncc3)c(-c3ccc(S(C)(=O)=O)cc3)n2)cc1 | 37% | 76.6% | 95.7% | 89.9% | 97.5% | 81.5% | 94.5% | 76.9% | 74% | 93.4% | 97.7% | 95.2% | 89.4% | 80.4% | 118% | 98% | 90.2% | 88.2% | 84% | 70.4% |
| C#CCC#CCN1CCC[C@H]1C(=O)NCC(=O)OC | 102% | 104% | 105% | 98.9% | 103% | 98.4% | 100% | 104% | 94.4% | 101% | 99.8% | 98.4% | 98.4% | 98.5% | 99.4% | 101% | 102% | 129% | 109% | 107% |
| CNC(=O)c1cc(-c2ccc(NC(=S)Nc3cc(C(F)(F)F)cc(C(F)(F)F)c3)cc2)nc2cccnc12 | 107% | 108% | 49.1% | 104% | 103% | 80.6% | 92.7% | 95.3% | 93.9% | 103% | 99.3% | 70% | 86.7% | 59.7% | 68.9% | 101% | 71.4% | 47.2% | 94.5% | 88% |
| COc1ccc(-n2c(/C=C3\C(=O)Nc4ccccc43)ccc2CO)cc1 | 89.7% | 105% | 101% | 90% | 95.1% | 96.4% | 94.5% | 83.3% | 94.6% | 101% | 104% | 94.7% | 104% | 74.1% | 105% | 93.6% | 84.6% | 107% | 97.8% | 90.2% |
| CCO/C=N/C1=C(C#N)C(c2ccc(F)cc2)c2sc3c(C)cccc3c2O1 (stereo not given) | 11.9% | 9.76% (active) | 8.13% (active) | 18.2% | 21.8% | 14.5% | 4.34% (active) | 12.8% | 9.65% (active) | 56.2% | 42.7% | 44.6% | 17.3% | 27.9% | 66.4% | 23.1% | 28.4% | -0.888% (active) | 21.1% | 23.1% |
| Nc1ncc(-c2ccc(NS(=O)(=O)c3ccc(Cl)c(Cl)c3)cc2)[nH]1 | 94.6% | 107% | 90.9% | 87.7% | 92.3% | 76.5% | 97.2% | 78.2% | 89.5% | 99.3% | 105% | 86.7% | 90.9% | 76.3% | 80% | 95.7% | 71.6% | 85.1% | 55.2% | 73.9% |
| Oc1ccc(CSc2nnc(-c3ccc(Cl)cc3)n2-c2ccccc2)c2cccnc12 | 14.4% | 92.7% | 16.6% | 13.3% | 3.32% (active) | 19.1% | 5.67% (active) | 9.41% (active) | 29.5% | 42.4% | 35.2% | 28.6% | 33.2% | 0.657% (active) | 28.2% | 30.5% | 48.7% | 50.2% | 20.8% | 28.5% |
| COc1cccc(N2CCN(c3ncnc4c3[nH]c3ccc(F)cc34)C[C@H]2C)c1 | 68.4% | 70.4% | 63.2% | 68.7% | 67.9% | 38.2% | -62.3% (active) | 40.5% | 63.1% | 50.7% | 55% | 50.9% | 71.5% | 31.6% | 95% | 63.2% | 42.9% | 37% | 33.3% | 6.42% (active) |
| C#CCNC1CCC(c2csc(C#C)n2)=C1C (stereo not given) | 96.6% | 50.7% | 113% | 90.6% | 4.13% (active) | 80.8% | 90% | 76.8% | -90.7% (active) | 97% | 101% | 24.8% | 65.4% | 44.7% | 130% | -88.2% (active) | 58.3% | 118% | -9.98% (active) | 84.7% |
| C#Cc1nc(/C=C/C(=O)c2nccn2C)cs1 | -72.9% (active) | -38.2% (active) | -3.26% (active) | -79.2% (active) | -74.3% (active) | -78.9% (active) | -84.2% (active) | -84.3% (active) | -81.4% (active) | -31.9% (active) | 18.6% | -59.4% (active) | -47.2% (active) | -80.7% (active) | -18.8% (active) | -94% (active) | -55.7% (active) | -88.1% (active) | -21.6% (active) | -31.2% (active) |
| NS(=O)(=O)c1ccc(Nc2nc(N/N=C/c3ccc(Cl)cc3)nc(Nc3ccccc3)n2)cc1 | 76.4% | 34.2% | 94.3% | 81.8% | 54.6% | 51.7% | 69.1% | 74.9% | 60.4% | 75.3% | 81.7% | 76.6% | 81.6% | 82.1% | 103% | 90.1% | 62.1% | 76.3% | 19.4% | 1.53% (active) |
| O=C(CSc1nc2ccccc2c(=O)n1-c1ccccc1)Nc1cccc(C(=O)/C=C/c2ccccc2Cl)c1 | 92.7% | 102% | 85.6% | 93.3% | 97.7% | 99.4% | 99.3% | 95.5% | 103% | 107% | 105% | 99.4% | 102% | 90.7% | 138% | 103% | 95.9% | 116% | 113% | 106% |
